The first assay deals with PLK2. Conditions: concentration: 1 μM, replicates: in singlicate; n = 1.
Regarding `Cc1cccc(-c2nc(-c3ccc(S(C)(=O)=O)cc3)sc2-c2ccncc2)c1`, the “%Inh” value was found to be 8%.
On to `Cc1ccc(NC(=O)c2ccnc(N3CCN(C)CC3)c2)cc1-c1ccc(C(=O)NCC2CC2)cc1` [GW775604], for which the “%Inh” value is on record as 7%.
On the same count and under the same terms, the figure for `COc1ccc(COc2cc(-n3cnc4ccccc43)sc2C(N)=O)cc1` [GSK1024304] is 90%; for `Fc1ccc(-c2ncn(CCCN3CCOCC3)c2-c2ccccn2)cc1` [SB-211742] it is 0%; for `CCCCCc1nc2c(N)ncnc2n1CCCCC` [SKF-97255] it is 18%.
The same measure, in the same setting: the figure for `N#Cc1c(N2CCOCC2)sc(-c2ccn[nH]2)c1-c1ccc(Cl)cc1` is 20%.
Regarding `O=C(Nc1cccc(-c2nn3ncccc3c2-c2ccnc(Nc3cccc(C(F)(F)F)c3)n2)c1)c1c(F)cccc1F` [GSK299495], the “%Inh” value was determined as 0%.
With `CC(=O)Nc1ccc(COc2ccc(Nc3ccnc4cc(-c5ccccn5)ccc34)cc2)cc1.Cl` [GW440148], the “%Inh” value is 0%.
For `c1ccc(-c2cc(-c3c[nH]nc3-c3ccccn3)ccn2)cc1` [GW576604], the “%Inh” value worked out at 0%.
For `O=C(c1ccc(-c2cc(-c3c[nH]nc3-c3ccccn3)ccn2)cc1)N1CCOCC1` [GW812171], the “%Inh” value was 14%.
`Nc1nc(-c2ccc3c(N)n[nH]c3c2)cc(N2CCCC2)n1` [GSK2227430]: the “%Inh” value amounted to 0%.
With `COc1ccc(Nc2nccc(N3CCC(NC(=O)Nc4cccc(C(C)=O)c4)C3)n2)cc1` (stereo not shown) [GSK1379731], the “%Inh” value came to 0%.
Same read-out and setting: the figure for `O=C1Cc2cc(Nc3nc(NCc4cccc(S(=O)(=O)C(F)(F)F)c4)ncc3C(F)(F)F)ccc2N1` is 5%.
The same measure, in the same setting: for `Cc1cccc(Cn2ccn3c(=O)cc(N4CCOCC4)nc23)c1` [GSK2297542] the value was 0%.
Regarding `O=c1cc(N2CCOCC2)nc2n(Cc3cccc(F)c3)ccn12` [GSK2297430], the “%Inh” value is recorded as 0%.
As to `Cc1nnc(-c2ccc3occ(-c4ccc(C(C)O)cc4)c3c2)o1` (stereo not shown), the “%Inh” value came to 0%.
On the same count and under the same terms, for `O=c1cc(N2CCOCC2)nc2n(Cc3cccc4ccccc34)ccn12` [GSK2333389] the value was 0%; for `Fc1ccc(-c2ncn(CCCN3CCOCC3)c2-c2cccnc2)cc1` [SB-211743], 0%; for `Cc1ccc(C(=O)NCC(N)=O)cc1-n1c(C)cc(OCc2ccc(F)cc2F)c(Br)c1=O`, 0%.
Consider `Cn1ccc2ncnc(Oc3ccc(NC(=O)Nc4ccncc4)c(Cl)c3)c21`, for which the “%Inh” value came to 8%.
Still for that read-out and setting: the figure for `COc1ccc(Nc2ncc(C#N)c(Nc3ccccc3C(N)=O)n2)cc1N1CCN(C)CC1.Cl` [GSK1558669] is 100%; for `COc1ccc(S(=O)(=O)NC2CCN(c3cc(C)nc(Nc4cccc(C#N)c4)n3)CC2)cc1.O=C(O)C(F)(F)F` [GSK1653539] it is 0%.
Take `c1ccc(-c2n[nH]cc2-c2ccnc3ccccc23)nc1` [GW271431]: the “%Inh” value is given as 0%.
Turning to `Nc1nccc(-c2c(-c3ccc(F)cc3)ncn2C2CCN(CC(F)(F)F)CC2)n1` [SB-236560], the “%Inh” value is 0%.
The same measure, in the same setting: for `COc1cc2ncn(-c3cc(OCc4sccc4Cl)c(C(N)=O)s3)c2cc1OC` [GSK448459] the value was 99.5%.
Turning to `O=c1cc(N2CCOCC2)nc2n(Cc3cccc(Cl)c3Cl)c(C3CC3)nn12` [GSK2358994], the “%Inh” value turned out to be 0%.
Take `CCc1nc(-c2cccc(C)c2)c(-c2ccnc(NCc3ccccc3)c2)s1`: the “%Inh” value came out at 7%.
`CSc1ccc(-c2cc3ncnc(SCC(=O)O)c3s2)cc1`: the “%Inh” value is 0%.
Consider `COc1ccc(Nc2nccc(N3CCC(NC(=O)Nc4cc(C)ccc4C)C3)n2)cc1` (stereo not shown) [GSK1379741], for which the “%Inh” value stood at 0%.
Same read-out and setting: the figure for `CC(C)(C)n1cnc2c(N)ncnc21` [SKF-97359] is 0%; for `O=C(Nc1n[nH]c2cc(-c3cccc(F)c3)ccc12)C1CC1` [SB-735464] it is 37%; for `Cc1c2ccc(N(C)c3ccnc(Nc4cccc(S(N)(=O)=O)c4)n3)cc2nn1Cc1ccccc1.Cl.Cl` [GW787226] it is 0%.
In the case of `O=C(NCCNc1ccnc(Nc2ccc(F)cc2)n1)c1cc2ccccc2s1` [GSK1379874], the “%Inh” value is on record as 0%.
Still for that read-out and setting: for `Cc1cn2c(=O)cc(N3CCOCC3)nc2n1Cc1cccc(Cl)c1Cl` [GSK2334006] the value was 0%.

The subject of another assay is PLK3. Conditions: concentration: 1 μM, replicates: in singlicate; n = 1.
For `Cc1cccc(-c2nc(-c3ccc(S(C)(=O)=O)cc3)sc2-c2ccncc2)c1`, the “%Inh” value turned out to be 6%.
Same read-out and setting: the figure for `Cc1ccc(NC(=O)c2ccnc(N3CCN(C)CC3)c2)cc1-c1ccc(C(=O)NCC2CC2)cc1` [GW775604] is 5%; for `COc1ccc(COc2cc(-n3cnc4ccccc43)sc2C(N)=O)cc1` [GSK1024304] it is 86%; for `Fc1ccc(-c2ncn(CCCN3CCOCC3)c2-c2ccccn2)cc1` [SB-211742] it is 0%.
Still for that read-out and setting: the figure for `CCCCCc1nc2c(N)ncnc2n1CCCCC` [SKF-97255] is 27%; for `N#Cc1c(N2CCOCC2)sc(-c2ccn[nH]2)c1-c1ccc(Cl)cc1` it is 15%.
Same read-out and setting: the figure for `O=C(Nc1cccc(-c2nn3ncccc3c2-c2ccnc(Nc3cccc(C(F)(F)F)c3)n2)c1)c1c(F)cccc1F` [GSK299495] is 2%; for `CC(=O)Nc1ccc(COc2ccc(Nc3ccnc4cc(-c5ccccn5)ccc34)cc2)cc1.Cl` [GW440148] it is 0%.
With `c1ccc(-c2cc(-c3c[nH]nc3-c3ccccn3)ccn2)cc1` [GW576604], the “%Inh” value stood at 0%.
Turning to `O=C(c1ccc(-c2cc(-c3c[nH]nc3-c3ccccn3)ccn2)cc1)N1CCOCC1` [GW812171], the “%Inh” value was found to be 28%.
In the case of `Nc1nc(-c2ccc3c(N)n[nH]c3c2)cc(N2CCCC2)n1` [GSK2227430], the “%Inh” value was 0%.
The same measure, in the same setting: for `COc1ccc(Nc2nccc(N3CCC(NC(=O)Nc4cccc(C(C)=O)c4)C3)n2)cc1` (stereo not shown) [GSK1379731] the value was 0%; for `O=C1Cc2cc(Nc3nc(NCc4cccc(S(=O)(=O)C(F)(F)F)c4)ncc3C(F)(F)F)ccc2N1`, 1%.
Still for that read-out and setting: for `Cc1cccc(Cn2ccn3c(=O)cc(N4CCOCC4)nc23)c1` [GSK2297542] the value was 0%.
The same measure, in the same setting: the figure for `O=c1cc(N2CCOCC2)nc2n(Cc3cccc(F)c3)ccn12` [GSK2297430] is 0%.
Consider `Cc1nnc(-c2ccc3occ(-c4ccc(C(C)O)cc4)c3c2)o1` (stereo not shown), for which the “%Inh” value amounted to 0%.
With `CC(C)(CN)c1nc(-c2ccc(Cl)c(O)c2)c(-c2ccncc2)[nH]1.O=C(O)C(F)(F)F` [SB-477794], the “%Inh” value was found to be 0%.
Take `O=c1cc(N2CCOCC2)nc2n(Cc3cccc4ccccc34)ccn12` [GSK2333389]: the “%Inh” value is recorded as 0%.
On the same count and under the same terms, for `Fc1ccc(-c2ncn(CCCN3CCOCC3)c2-c2cccnc2)cc1` [SB-211743] the value was 15%.
On the same count and under the same terms, for `Cc1ccc(C(=O)NCC(N)=O)cc1-n1c(C)cc(OCc2ccc(F)cc2F)c(Br)c1=O` the value was 0%; for `Cn1ccc2ncnc(Oc3ccc(NC(=O)Nc4ccncc4)c(Cl)c3)c21`, 0%; for `COc1ccc(Nc2ncc(C#N)c(Nc3ccccc3C(N)=O)n2)cc1N1CCN(C)CC1.Cl` [GSK1558669], 100%.
Still for that read-out and setting: for `COc1ccc(S(=O)(=O)NC2CCN(c3cc(C)nc(Nc4cccc(C#N)c4)n3)CC2)cc1.O=C(O)C(F)(F)F` [GSK1653539] the value was 0%; for `c1ccc(-c2n[nH]cc2-c2ccnc3ccccc23)nc1` [GW271431], 0%.
As to `NCCNS(=O)(=O)c1ccc(-c2ccnc3[nH]ccc23)cc1` [GSK977617], the “%Inh” value is recorded as 0%.
The same measure, in the same setting: for `Nc1nccc(-c2c(-c3ccc(F)cc3)ncn2C2CCN(CC(F)(F)F)CC2)n1` [SB-236560] the value was 0%.
Same read-out and setting: for `COc1cc2ncn(-c3cc(OCc4sccc4Cl)c(C(N)=O)s3)c2cc1OC` [GSK448459] the value was 99.5%.
Turning to `O=c1cc(N2CCOCC2)nc2n(Cc3cccc(Cl)c3Cl)c(C3CC3)nn12` [GSK2358994], the “%Inh” value is 16%.
Same read-out and setting: for `CCc1nc(-c2cccc(C)c2)c(-c2ccnc(NCc3ccccc3)c2)s1` the value was 6%.
Same read-out and setting: the figure for `CSc1ccc(-c2cc3ncnc(SCC(=O)O)c3s2)cc1` is 0%; for `COc1ccc(Nc2nccc(N3CCC(NC(=O)Nc4cc(C)ccc4C)C3)n2)cc1` (stereo not shown) [GSK1379741] it is 0%; for `CC(C)(C)n1cnc2c(N)ncnc21` [SKF-97359] it is 0%.
As to `O=C(Nc1n[nH]c2cc(-c3cccc(F)c3)ccc12)C1CC1` [SB-735464], the “%Inh” value stood at 13%.
Consider `Cc1c2ccc(N(C)c3ccnc(Nc4cccc(S(N)(=O)=O)c4)n3)cc2nn1Cc1ccccc1.Cl.Cl` [GW787226], for which the “%Inh” value was 15%.
On the same count and under the same terms, the figure for `O=C(NCCNc1ccnc(Nc2ccc(F)cc2)n1)c1cc2ccccc2s1` [GSK1379874] is 0%; for `Cc1cn2c(=O)cc(N3CCOCC3)nc2n1Cc1cccc(Cl)c1Cl` [GSK2334006] it is 0%.
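Also: KINOMEscan kinase panel screen.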
